Source: PubChem
HCMV inh – blocks human cytomegalovirus replication | HFF cells, HCMV-luciferase reporter, 72 h; hits give low values | activity change, negative = inhibition, % at 57.5 µM | AID 1259415 | 410,000 compounds, 4.5% hits; in the data active means activity change below about -60%; inconclusive means no clear call, values can overlap the other calls; inactive means above about -39%
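Luciferase read-out from HCMV-luciferase-infected HFFs (MOI 1 PFU/cell) 72 h post infection at 37C; compounds added after 16 h cell attachment; activity normalized between buffer-only basal and Salinomycin (10uM) inhibitor controls.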
FMDV inh – blocks foot and mouth disease virus; FMDV antiviral cell-based qHTS; Potency, µM (highest dose often 57.9 µM), usual class: inhibitors; 410,000 compounds, 1.2% hits; calls by dose curve; tested in HEK293T cells; further: read-out not given here; nearly all actives have a fitted effect of over 45% in size
Marburg entry inh – blocks Marburg virus binding to or entry into cells; Marburg virus pseudotyped entry inhibition, cell reporter; Potency, µM (titrated, usually from 37.8 µM), most hits filed as inhibitors; 300,000 compounds, 1.8% hits; AID 540276; calls by dose curve; tested in HEK293 cells
Lassa entry inh – blocks Lassa virus binding to or entry into cells | Potency, µM (series often up to 37.9 µM), actives largely listed as inhibitors | Lassa virus pseudotype entry inhibition, cell reporter | 300,000 compounds, 1.2% hits; calls by dose curve; tested in HEK293 cells; further: nearly all actives have a fitted effect of over 50% in size
Large screens that a line does not name were inactive; ! = repeats disagree. Most compounds without a hit are left out; they make up all but 6.2% or so of the library.

CCn1c2c(c(=N)c3c1CCC3)CCC2	HCMV inh -83.9, Marburg entry inh inconclusive
CCN1C(=O)/C(=C\c2nc3ccccc3c(=O)n2CC)c2ccccc21	HCMV inh -94, FMDV inh 25µM, Marburg entry inh inconclusive
Cc1ccccc1CSc1nc2ccsc2c(=O)n1CCC(C)C	none (no result: Marburg entry inh)
CCCCC(=O)Nc1nnn(CCC)n1	none
Oc1ccc(Br)cc1CNc1cccc2cccnc12	HCMV inh -62, Marburg entry inh inconclusive, Lassa entry inh inconclusive
O=C(Cn1nnc(-c2ccccc2)n1)N/N=C/c1cc([N+](=O)[O-])ccc1O	HCMV inh -73
COc1cccc(CNC(=O)[C@@H]2[C@@H](CO)[C@@H]3Cn4c(ccc(-c5cncnc5)c4=O)[C@H]2N3C(C)=O)c1	HCMV inh -101 (no result: FMDV inh, Marburg entry inh, Lassa entry inh)
O=C(O)CN(CCN(CC(=O)O)CC(=O)O)CCN(CC(=O)O)CC(=O)O	none (no result: HCMV inh, FMDV inh)
Cn1c(=O)[nH]c(=O)c2c1nc(N1CCCCC1)n2CCSc1nc2ccccc2o1	none (no result: Lassa entry inh)
COc1cc(Br)cc(/C=N/NC(=O)Cc2ccccc2)c1O	Lassa entry inh 13µM
O=S1(=O)N[C@H](Cc2ccccc2)COc2cc(F)ccc21	none (no result: FMDV inh, Marburg entry inh)
Cc1cccc(CNC(=O)c2cnn(-c3ncc4c(n3)-c3ccccc3CC4)c2C2CC2)n1	none (no result: HCMV inh, Marburg entry inh, Lassa entry inh)
COc1ccc(-c2cc(C)no2)cc1S(=O)(=O)N1CCN(c2ccc([N+](=O)[O-])cc2)CC1	HCMV inh active (no result: Marburg entry inh, Lassa entry inh)
C/C(=N\NC(N)=S)c1ccc(Cl)s1	HCMV inh -67
COCOc1cc(OC)ccc1C(=O)C=Cc1ccc([N+](=O)[O-])cc1	Lassa entry inh inconclusive (no result: HCMV inh, FMDV inh)
COCc1nnc(NC(=O)c2ccc(S(=O)(=O)N3CCCC3)cc2)o1	HCMV inh -61
Cc1ccc(C)c(CN2C[C@H](Sc3nc4ccccc4[nH]3)C[C@H]2C(=O)N2CCCN(C)CC2)c1	none (no result: HCMV inh, Marburg entry inh, Lassa entry inh)
Cc1ccc(-n2nnnc2SCc2nnc(-c3ccccc3Br)o2)c(C)c1	HCMV inh -63.7, Marburg entry inh inconclusive, Lassa entry inh inconclusive (no result: FMDV inh)
Fc1ccc(CN(Cc2ccccc2)C(c2cccs2)c2nnnn2C2CCCCC2)cc1 (stereo not given)	HCMV inh -76.5, Marburg entry inh inconclusive, Lassa entry inh inconclusive
COc1ccccc1NC(=S)N(CCCN1CCOCC1)Cc1cn(C)c2ccccc12	HCMV inh -93.9, Marburg entry inh inconclusive
Cc1cc(F)ccc1NC(=O)c1c(C)oc2c1C1=NCCN1C=N2	none (no result: Marburg entry inh)
O=c1c2ccccc2sn1-c1ccccc1F	HCMV inh -109 (no result: Marburg entry inh, Lassa entry inh)
Clc1ccc(Cn2c(CN3CCCC3)nc3ccccc32)cc1	Marburg entry inh 3.2µM!, Lassa entry inh inconclusive (no result: HCMV inh, FMDV inh)
COc1cc(/C=C2\SC(=S)N(CCC(=O)N3CCCCC3)C2=O)cc(OC)c1OC	HCMV inh inconclusive, FMDV inh 28µM, Marburg entry inh inconclusive, Lassa entry inh inconclusive
CCc1cccc(NC(=O)CCC(=O)N2CCSc3ccccc32)c1	HCMV inh -66! (no result: Marburg entry inh)
O=C(c1ccc(S(=O)(=O)Nc2ccc(F)cc2)cc1)N1CCN(c2ccccn2)CC1	HCMV inh -80, Marburg entry inh inconclusive, Lassa entry inh inconclusive
CCOC(=O)[C@@]1([C@@H](NC(=O)OC)c2cccc(F)c2)CCCC1=O	none (no result: HCMV inh, FMDV inh, Lassa entry inh)
Cc1ccccc1CNC(=O)C1CCN(c2nnc(-n3c(C)ccc3C)s2)CC1	none
Oc1ccc2c3c1OC1c4oc5ccccc5c4C[C@@]4(O)[C@@H](C2)N(CC2CC2)CC[C@]314 (stereo not given in full)	HCMV inh -61 (no result: Marburg entry inh, Lassa entry inh)
Cn1c2ccccc2c2cnn(CC(=O)NCCCN3CCCCC3)c(=O)c21	none
